Data reported in the supplement of paper PMC7380943.
Counter-ions that a name gives are not always drawn.

Assays:
[1] = tested on: CLZ3 (HCA2 human fibroblast dual HR-NHEJ reporter); experiment: NHEJ repair efficiency (GFP+ cells) relative to control (log10 fold); higher = more non-homologous end joining; settings: 5 µM; doxycycline 0.5 ug/mL
[2] = tested on: CLZ3 (HCA2 human fibroblast dual HR-NHEJ reporter); experiment: HR repair efficiency (tdTomato+ cells) relative to control (log10 fold); higher = more homologous recombination; settings: 5 µM; doxycycline 0.5 ug/mL
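For HR repair efficiency (tdTomato+ cells) relative to control in this document: compound given one day before doxycycline, which switches on I-SceI endonuclease expression to create double-strand breaks within the integrated reporter.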
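For NHEJ repair efficiency (GFP+ cells) relative to control in this document: compound given one day ahead of doxycycline, which switches on I-SceI endonuclease to cut the chromosomally integrated reporter and create DSBs.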

| Compound | NHEJ repair efficiency (log10) [1] | HR repair efficiency (log10) [2] |
| --- | --- | --- |
| NCC(=O)O [Aminoacetic acid] | 0.185 | 0.151 |
| C[C@@H]1O[C@@H](OC[C@H]2O[C@@H](Oc3cc(O)c4c(c3)O[C@H](c3ccc(O)c(O)c3)CC4=O)[C@H](O)[C@@H](O)[C@@H]2O)[C@H](O)[C@H](O)[C@H]1O [Eriocitrin] | 0.00276 | -0.0151 |
| O=C1C[C@@H](c2ccc(O[C@@H]3O[C@H](CO)[C@@H](O)[C@H](O)[C@H]3O)cc2)Oc2cc(O)ccc21 [Liquiritin] | -0.084 | -0.0906 |
| N[C@@H](Cc1ccc(O)c(O)c1)C(=O)O [Levodopa] | 0.0328 | 0.0905 |
| O=C(/C=C/c1ccc(O)c(O)c1/C=C/c1ccc(O)c(O)c1)O[C@H](Cc1ccc(O)c(O)c1)C(=O)O [Salvianolic Acid A] | 0.0713 | 0.0119 |
| CC(=O)OC1CC23CC(C)(O)C(CCC2C(C)(O)C2C4OC4C(C)(C)C12O)C3O (stereo not given) [Rhodojaponin Ii] | -0.0128 | -0.000636 |
| COC(=O)C1=CO[C@@H](O[C@@H]2O[C@H](CO)[C@@H](O)[C@H](O)[C@H]2O)[C@H]2[C@@H]1C(=O)C[C@@H]2C [Verbenalin] | 0.0793 | 0.178 |
| COc1ccc([C@@H]2CC(=O)c3c(O)cc(O[C@@H]4O[C@H](CO[C@@H]5O[C@@H](C)[C@H](O)[C@@H](O)[C@H]5O)[C@@H](O)[C@H](O)[C@H]4O)cc3O2)cc1O [Hesperidin] | 0.196 | 0.258 |
| O=C(O)[C@H]1O[C@@H](Oc2cc3oc(-c4ccccc4)cc(=O)c3c(O)c2O)[C@H](O)[C@@H](O)[C@@H]1O [Baicalin] | -0.073 | 0.053 |
| O=c1c(-c2ccc(O)cc2)coc2cc(O[C@@H]3O[C@H](CO)[C@@H](O)[C@H](O)[C@H]3O)ccc12 [Daidzin] | -0.234 | 0.03 |
| COc1cc2ccc(=O)oc2cc1O [Scopoletin] | -0.0239 | -0.177 |
| C[C@@H]1O[C@@H](O[C@H]2C(=O)c3c(O)cc(O)cc3O[C@@H]2c2ccc(O)c(O)c2)[C@H](O)[C@H](O)[C@H]1O [Astilbin] | 0.0148 | 0.109 |
| CC(C)=CCC[C@](C)(O[C@@H]1O[C@H](CO)[C@@H](O)[C@H](O)[C@H]1O)[C@H]1CC[C@]2(C)[C@@H]1[C@H](O)C[C@@H]1[C@@]3(C)CC[C@H](O)C(C)(C)[C@@H]3[C@@H](O[C@@H]3O[C@H](CO)[C@@H](O)[C@H](O)[C@H]3O[C@@H]3OC[C@@H](O)[C@H](O)[C@H]3O)C[C@]12C [Notoginsenoside R1] | -0.0455 | 0.0156 |
| COc1cc(C[C@@H](CO[C@@H]2O[C@H](CO)[C@@H](O)[C@H](O)[C@H]2O)[C@H](CO[C@@H]2O[C@H](CO)[C@@H](O)[C@H](O)[C@H]2O)Cc2ccc(O)c(OC)c2)ccc1O [Secoisolariciresinol Diglycoside] | 0.00786 | 0.0805 |
| O=c1cc(-c2ccc(O)cc2)oc2c([C@@H]3O[C@H](CO)[C@@H](O)[C@H](O)[C@H]3O)c(O)cc(O)c12 [Vitexin] | 0.172 | 0.126 |
| C=C1C[C@]2(O)O[C@@]3(CC2=C(C)C)[C@@H](C)CC[C@@H]13 [Isocurcumenol] | -0.116 | -0.239 |
| C/C1=C/CC[C@H](C)C(=O)C[C@@H](C(C)C)C(=O)C1 [Curdione] | -0.0258 | 0.0177 |
| COC(=O)c1ccccc1O[C@@H]1O[C@H](CO[C@@H]2OC[C@@H](O)[C@H](O)[C@H]2O)[C@@H](O)[C@H](O)[C@H]1O [Gaultherin] | -0.0565 | -0.122 |
| COc1c(O[C@@H]2O[C@H](C(=O)O)[C@@H](O)[C@H](O)[C@H]2O)cc(O)c2c(=O)cc(-c3ccccc3)oc12 [Wogonoside] | -0.0783 | -0.00302 |
| C[C@H]1[C@H](C)CC[C@]2(C(=O)O[C@@H]3O[C@H](CO[C@@H]4O[C@H](CO)[C@@H](O[C@@H]5O[C@H](C)[C@H](O)[C@@H](O)[C@H]5O)[C@H](O)[C@H]4O)[C@@H](O)[C@H](O)[C@H]3O)CC[C@]3(C)C(=CC[C@@H]4[C@@]5(C)C[C@@H](O)[C@H](O)[C@@](C)(CO)[C@@H]5CC[C@]43C)[C@H]12 [Asiaticoside] | -0.0035 | -0.0111 |
| O=C1c2ccccc2C(=O)c2c(O)c(O)cc(O)c21 [Purpurin] | -0.0313 | 0.0725 |
| CC(C)(C)NCC(O)c1ccc(O)c(CO)c1 (stereo not given) [Salbutamol Sulfate] | -0.0861 | -0.085 |
| CCCCCCC[C@H](O)CC(=O)CCc1ccc(O)c(OC)c1 [8-Gingerol] | 0.00172 | 0.0341 |
| COc1cc(/C=C/C(=O)O)ccc1O [Sodium Ferulate] | -0.0171 | 0.0132 |
| C/C=C\c1ccc(OC)cc1 [cis-Anethol] | 0.133 | 0.0605 |
| CC(=O)[C@H]1CC[C@H]2[C@@H]3CCC4=CC(=O)CC[C@]4(C)[C@H]3CC[C@]12C [Lutin] | 0.0637 | 0.268 |
| C=C1CC[C@@H]2[C@](C)(CO)[C@H](O)CC[C@@]2(C)[C@@H]1C/C=C1/C(=O)OC[C@H]1O [Andrographolide] | 0.0511 | 0.266 |
| COc1cc(O)cc(O)c1C(=O)/C=C/c1ccccc1 [Cardamonin] | 0.233 | -0.195 |
| CC(=O)OC(C)C(C)C(=O)OCC12C3CC(C)(C)[C@H](O[C@@H]1C[C@]1(C)C3=CCC3C4(C)CCC(O[C@@H]5O[C@H](C(=O)O)[C@@H](O[C@H]6O[C@H](CO)[C@@H](O)[C@H](O)[C@H]6O)[C@H](O)[C@H]5O[C@@H]5OC[C@@H](O)[C@H](O)[C@H]5O)[C@](C)(CO)C4CCC31C)C2O (stereo not given in full) [Sodium Aescinate] | 0.101 | 0.0537 |
| COc1cc(O)c(CC=C(C)C)c(O)c1C(=O)/C=C/c1ccc(O)cc1 [Xanthohumol] | 0.0812 | 0.0483 |
